Assay outcomes (PubChem BioAssay)
A selection: hits, their analogues and other compounds. The true share with any hit is near 7%.
ADAM17 inh: inhibitors of human ADAM17; P78536; AID 720648; inhibition, % at 6.95 µM; recombinant ADAM17, EDANS/DABCYL FRET peptide cleavage; 0.83% of 370,000 active;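 active = inhibition above the mean of compounds lying between control limits plus 3 SD, set per campaign, cut at about 8.5% in these data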;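 note: 0% = DMSO-only wells as the low control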
Target sequence (P78536 215-824 limits assumed): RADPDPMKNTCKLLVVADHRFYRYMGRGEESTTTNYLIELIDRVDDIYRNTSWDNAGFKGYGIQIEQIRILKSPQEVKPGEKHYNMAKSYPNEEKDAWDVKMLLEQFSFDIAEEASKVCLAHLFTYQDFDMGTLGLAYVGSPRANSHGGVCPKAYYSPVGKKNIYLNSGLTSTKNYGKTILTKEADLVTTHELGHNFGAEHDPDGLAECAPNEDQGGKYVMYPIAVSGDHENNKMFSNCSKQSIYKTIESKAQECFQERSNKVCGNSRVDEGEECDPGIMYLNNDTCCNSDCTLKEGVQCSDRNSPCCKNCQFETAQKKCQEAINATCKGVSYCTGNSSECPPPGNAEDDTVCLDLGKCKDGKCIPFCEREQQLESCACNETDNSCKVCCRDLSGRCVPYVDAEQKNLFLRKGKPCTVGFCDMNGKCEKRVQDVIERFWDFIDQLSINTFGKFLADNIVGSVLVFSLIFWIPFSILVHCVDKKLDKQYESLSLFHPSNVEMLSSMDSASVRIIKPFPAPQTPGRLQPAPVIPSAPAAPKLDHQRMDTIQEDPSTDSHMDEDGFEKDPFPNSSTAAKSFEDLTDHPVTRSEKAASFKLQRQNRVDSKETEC
proKLK7 act: proKLK7 (human) activation, primary screen | P49862 | activation, % at 7 µM | 0.9% of 370,000 active | AID 652039 | purified proKLK7, EDANS-DABCYL substrate fluorescence; 100% is mature enzyme control, 0% vehicle;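 active = activation above the mean of all tested compounds plus 3 SD, computed per campaign excluding outliers beyond control limits, cut at about 13% in these data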
ADAM10 inh: inhibitors of human ADAM10 | O14672 | recombinant ADAM10, EDANS/DABCYL FRET peptide cleavage, 3 h | inhibition, % at 7 µM | 0.62% of 370,000 active;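 active = inhibition above a per-campaign cutoff equal to the mean of compounds falling between control-based bounds plus 3 SD, cut at about 20% in these data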;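 note: 0% = DMSO wells while the 100% control is not disclosed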
NR3A LBD binder: modulates the human NR3A ligand-binding domain; NR3A LBD differential scanning fluorimetry, Tm shift; 0% = protein alone, 100% = glycine-bound protein; Tm shift relative to glycine control, % at 25 µM; 2.5% of 340,000 active;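 active = melting temperature shift of at least 10% of the positive control shift, at one fixed dose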
rCAG binder: molecules binding r(CAG) RNA repeats. r(CAG) RNA repeat, TO-PRO-1 dye displacement fluorescence. inhibition, % at 3 µM. 1.3% of 370,000 active. AID 651821;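 active = inhibition above the plate cutoff, the mean of all test compounds on that plate plus 3 SD, cut at about 35% in these data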;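 note: 0% = DMSO alone and 100% = 100 µM mitoxantrone as full dye displacement; higher means more dye released from RNA so lower well fluorescence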
AHR act: activators of human aryl hydrocarbon receptor; P35869; AHR-responsive luciferase reporter cells, luminescence; activation, % at 5 µM; 2.5% of 320,000 active; in the data active = activation above about 47%;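 note: 0% = vehicle wells and 100% = reference agonist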
rCAG bind conf: r(CAG) RNA repeat binding, confirmation. shares compounds with rCAG binder. TO-PRO-1 dye displacement fluorescence. inhibition, % at 3 µM. 70% of 4,300 active. AID 652065;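 active = inhibition above a per-plate cutoff, the mean inhibition of sample wells plus 3 SD, cut at about 35% in these data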;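 note: loss of TO-PRO-1 fluorescence as compound displaces dye from 1x1 AA loop RNA; 0% = DMSO only wells and 100% = 100 µM mitoxantrone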
dCAG dye counter: counter-screen for rCAG RNA binders: DNA CAG dye complex inhibitors | shares compounds with rCAG binder | d(CAG) DNA oligo TO-PRO-1 dye displacement, fluorescence | inhibition, % at 3 µM | 94% of 4,300 active | AID 652068;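 active = inhibition above its plate's cutoff, the mean test-well inhibition plus 3 SD, cut at about 4.8% in these data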;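 note: 0% = DNA dye mix with DMSO and 100% = 100 µM mitoxantrone; hits displace the dye from DNA and so lower well fluorescence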
dCAG dye DR: disrupts DNA CAG TO-PRO-1 complex in dose response | shares compounds with rCAG binder | DNA CAG/GTC duplex TO-PRO-1 dye displacement fluorescence | IC50, µM | 20% of 250 active | AID 686960; in the data active = IC50 below about 10 µM
* hit, by the source's call; i = inactive; / = no result shown.

SMILES	ADAM17 inh	proKLK7 act	ADAM10 inh	NR3A LBD binder	rCAG binder	AHR act	rCAG bind conf	dCAG dye counter	others
Cc1[nH]n(-c2ncc(-c3ccccc3)s2)c(=O)c1C(c1ccc(Cl)cc1)C(C#N)C#N (stereo not given)	-0.6	-0.5	7.5	12.5*	45.6*	0.7	80.6*	48.5*
O=C(O)C1CCN(C(=O)c2ccccc2N2C(=O)[C@@H]3Cc4c([nH]c5ccccc45)C(c4cccc(Cl)c4)N3C2=O)CC1 (stereo not given in full)	-23.6	0.0	-86.4	0.7	38.4*	15.8	47.1*	14.2*
COc1ccc(-c2csc3nc(C)nc(N4CCN(c5ccc(C(C)=O)cc5)CC4)c23)cc1OC	-2.5	0.6	0.9	-1.5	0.9	7.7	/	/
O=C(NCC1CCCO1)C(=O)N/N=C/c1c(F)cccc1Cl (stereo not given)	-1.0	-0.3	1.3	0.6	-0.4	-2.2	/	/
O=C1/C(=C\c2cc([N+](=O)[O-])ccc2O)SC(=S)N1Cc1ccc(Cl)cc1	2.5	0.2	-0.9	-15.5	54.2*	1.8	87.2*	74.3*
CCOC(=O)c1sc2nc3c(SCCC(=O)O)cc(C(=O)c4cc(OC)ccc4O)cn3c(=O)c2c1C	-2.2	0.1	-15.2	-2.1	35.2*	/	68.4*	39.3*
O=C(O)c1ccc(NNC(=S)Nc2cc(C(F)(F)F)ccc2Cl)cc1	-3.3	-0.4	-6.1	2.2	39.4*	-2.6	14.6	4.7*
CCN(CC)c1nc(Nc2ccc(Cl)cc2)nc(OCC#N)n1	4.8	0.1	14.1	-11.0	51.1*	1.9	5.7	3.8
O=C(NC1CCCC1)c1ccc(Cl)c(S(=O)(=O)N2CCOCC2)c1	0.6	0.2	-2.7	0.0	-3.7	2.2	/	/
COc1ccccc1NS(=O)(=O)c1ccc(C)c(C(=O)Nc2ccc(S(=O)(=O)Nc3onc(C)c3C)cc2)c1	-4.3	0.0	1.8	-2.6	62.7*	/	56.9*	22.3*
CC(C)C[C@H](NC(=O)N1CCOCC1)C(=O)N1CCC[C@H]1C(=O)NCc1ccccc1	-1.1	0.3	-13.4	/	0.7	/	/	/
CCc1ccc(C(=O)Nc2cccc(-c3nn[nH]n3)c2)s1	-0.1	-1.0	5.5	-0.5	15.4	-0.7	/	/
COc1cccc2sc(Nc3nc(-c4ccncc4)cs3)nc12	0.2	0.5	-9.7	-2.4	38.3*	63.7*	20.9	13.8*
C[N+]1(CC(O)COCC2COc3ccccc3O2)CCOCC1 (stereo not given)	-2.7	-0.1	-1.7	0.6	0.0	-1.2	/	/
c1ccc(CN2c3ccccc3-c3nc4ccccc4n3C2c2ccccn2)cc1 (stereo not given)	i	-8.4	i	3.3	2.6	17.0	/	/
COc1cc2ccccc2cc1C(=O)Nc1ccccc1N1CCCC1	-2.2	-16.2	0.2	-0.9	-6.6	19.3	/	/
CCCOc1ccc(N2C(=O)CC(S/C(N)=N/N=C(\C)c3cccs3)C2=O)cc1 (stereo not given)	-3.5	-0.1	13.8	/	65.7*	3.4	70.3*	26.0*	dCAG dye DR=>29.9
COc1ccc(CCN2C(=NC(C)=O)SC3CS(=O)(=O)CC32)cc1OC (stereo not given)	-1.0	-0.1	-0.8	1.7	0.2	-1.2	/	/
CC1(c2ccc(OC(F)F)cc2)NC(=O)N(CC(=O)N2CCN(C(=O)c3ccco3)CC2)C1=O (stereo not given)	2.8	-0.3	-9.8	1.8	2.8	1.1	/	/
Cc1ccc(-n2ccc(=O)c(C(=O)Nc3ccc(S(=O)(=O)Nc4onc(C)c4C)cc3)n2)cc1	-4.3	0.8	-8.2	-2.8	59.1*	0.9	46.3*	15.9*
CCOC(=O)c1cc(C#N)c(SCC(=O)Nc2ccc(C(C)=O)cc2)[nH]c1=O	-5.5	-0.4	-10.9	-1.7	42.6*	0.3	43.6*	10.4*
CCNC(=O)OC[C@H]1O[C@H](C#Cc2ccc(C(C)(C)C)cc2)C=C[C@H]1OC(C)=O	-2.1	0.3	2.2	/	4.8	/	/	/
COC(=O)[C@]12C[C@H](CC(=O)N3CCC(c4ccccc4)CC3)C(=O)N(Cc3ccc(Cl)cc3Cl)C1=C[C@H](C(C)(C)C)O[C@@H]2C	-1.5	0.8	-1.7	/	4.4	/	/	/
O=C1C(=Cc2ccco2)CCC1=Cc1ccco1	-6.4	-0.5	-12.3	-0.9	65.8*	/	78.2*	44.4*
CN1CC=C(c2ccccc2)N(c2ccc(Br)cc2)C1=O	-0.4	0.8	-1.4	/	7.0	/	/	/
SMILES	ADAM17 inh	proKLK7 act	ADAM10 inh	NR3A LBD binder	rCAG binder	AHR act	rCAG bind conf	dCAG dye counter	others
COc1ccc(/C=C2\SC(=S)N(CCCC(=O)Nc3ccc(C(=O)O)cc3)C2=O)cc1OC	-5.9	2.1	-9.8	3.8	63.9*	1.1	53.4*	18.2*
Cc1c(/C=N/NC(=O)CNc2ccccc2)c2ccccn2c1C(=O)c1ccc(Cl)cc1	0.4	0.0	3.1	6.2	7.0	17.2	/	/
CC(=O)Nc1cccc(/C(C)=N/Nc2ccc(S(=O)(=O)Nc3ccccc3C(=O)O)cc2[N+](=O)[O-])c1	1.8	0.7	3.4	14.4*	85.3*	/	94.1*	80.4*
CCOC(=O)C1=CN(CC)S(=O)(=O)NC1c1cccc(OC)c1 (stereo not given)	1.5	-1.0	-17.5	0.7	0.8	/	/	/
Brc1ccccc1C1Cc2nnccc2CN1 (stereo not given)	-1.2	1.4	-6.2	/	3.2	/	/	/
COc1ccc(C2Nc3ccccc3C(=O)N2Cc2ccco2)cc1COc1ccccc1C (stereo not given)	-85.7	/	-260.0	/	/	/	/	/
C[C@@H]1CCCCO[C@H](CN(C)Cc2ccc(C(=O)O)cc2)[C@H](C)CN([C@@H](C)CO)C(=O)c2cc(NC(=O)Nc3ccc(C(F)(F)F)cc3)ccc2O1	-1.3	-0.1	-22.5	/	49.8*	/	53.0*	14.7*
O=C(O)CC(NC(=O)C1c2ccccc2Oc2ccccc21)c1ccc(Cl)cc1 (stereo not given)	-2.6	-0.1	-1.8	-0.8	39.1*	1.2	26.4	3.5
Cc1ccc(S(=O)(=O)N2[C@@H](c3ccccc3)C(C(=O)O)=CC[C@H]2c2cccs2)cc1	-0.4	0.7	1.1	2.2	41.7*	0.5	42.6*	9.4*
Cc1ccc(NS(=O)(=O)c2cc3[nH]c(=O)c(=O)[nH]c3cc2C)c(C)c1	-8.3	-0.8	-42.9	-3.5	1.0	2.2	/	/
COc1cc2c(cc1OC)C(c1ccccc1)N(C(=O)c1ccco1)CC2 (stereo not given)	-1.2	-0.6	-5.9	0.3	2.2	6.3	/	/
Cc1cc(C)nc(NS(=O)(=O)c2ccc(NC(=O)CSc3nc(-c4ccccc4)c(C#N)c(=O)[nH]3)cc2)n1	-1.8	-0.2	-1.4	-1.4	45.1*	-0.5	29.9	7.4*
COc1cc(NC(=O)c2ccc(Cl)cc2Cl)ccc1NC(=O)c1cccs1	-0.7	-0.3	7.5	-1.4	0.5	4.6	/	/
